ALDH1A1 block: blocks purified human ALDH1A1 activity; P00352; Purified ALDH1A1, NADH fluorescence, propionaldehyde substrate; Potency, µM (titrated, usually from 75.3 µM), without a hit: at the top dose activity, negative = inhibition, actives largely listed as inhibitors; 220,000 tested, 7.3% active; active means well fitted inhibition curve with a large enough effect, not every such curve was filed as active; inconclusive means small, poorly fitted or top-dose-only effect, or another doubt; inactive means no such curve, though single readings can be large or run the other way;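 further: potency means the concentration at half of the fitted maximal effect; plate controls were no enzyme wells and a reference inhibitor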
HTT aggregate: inhibitors of mutant huntingtin aggregate formation in PC12 cells; PC12 HttQ103-GFP aggregates, Acumen cytometry, 40 h; Potency, µM (top dose mostly 46.1 µM), for the others: at the top dose activity change, negative = inhibition, usual class: inhibitors; 220,000 tested, 1.1% active; further: potency means the concentration at half of the fitted maximal effect; on the % scale 0 is the no-effect control and ±100 the full control effect; nearly all actives have a fitted effect of over 60% in size
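PC12 cells with ecdysone-inducible HTT exon1 Q103-GFP, induced by 100 nM tebufenozide, given compounds in a concentration series. GFP aggregates (1–25 um, 6 SD above background) counted in lysates by laser-scanning cytometry, 488 nm excitation.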
IMPase Li cell: IMPase inhibition in cells with lithium potentiation | CHO-M1 cells, IP1 TR-FRET (IP-One), carbachol + lithium | Potency, µM (titrated, usually from 59.4 µM), for inactives: at the highest dose activity, negative = IMPase inhibition, usual class: inhibitors | 210,000 tested, 0.35% active;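 further: IP1 builds up when IMPase is blocked and the TR-FRET signal falls; potency means the concentration at half of the fitted maximal effect; plate controls were basal vehicle for no effect and high inhibitor control for full effect; nearly all actives have a fitted effect of over 50% in size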
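CHO cells stably expressing M1 receptor (2000/well, cultured 16–30 h) treated 30 min at 37C with compound plus low lithium. Cytosolic IP1 by TR-FRET (665/620 ratio and 620 channel) after 10 min lysis; AC50 by Hill fit.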
IMPase cell inh: membrane-permeable compound that blocks inositol monophosphatase | 120,000 tested, under 10 active | inhibition (IP1 accumulation), % at 46.1 µM | P97697 | CHO-M1 cells, IP1 accumulation, HTRF TR-FRET ratio; active means well fitted curve in the direction sought with a large enough effect in the signal ratio, not every such curve was filed as active; inconclusive means small, poorly fitted or top-dose-only effect, or a change in a side signal; inactive means no such curve, though single readings can be large or run the other way; the % refers to the signal ratio;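 further: cells stimulated with carbachol in lithium chloride buffer; plate controls were DMSO basal wells for no effect and reference inhibitor wells for full effect; higher means more IMPase inhibition seen as more IP1 and lower FRET ratio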
Target sequence (P97697 whole entry, looked up): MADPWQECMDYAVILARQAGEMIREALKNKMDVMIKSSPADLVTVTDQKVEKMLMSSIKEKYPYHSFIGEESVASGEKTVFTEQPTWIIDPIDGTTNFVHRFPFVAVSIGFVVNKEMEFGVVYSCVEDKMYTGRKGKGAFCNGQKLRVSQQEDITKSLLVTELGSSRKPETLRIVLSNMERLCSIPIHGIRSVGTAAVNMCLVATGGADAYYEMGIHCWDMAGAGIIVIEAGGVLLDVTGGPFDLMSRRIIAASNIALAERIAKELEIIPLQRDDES
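Measured: the HTRF emission ratio (665/620 nm) plus the 620 nm donor channel, each fitted to the Hill equation to give AC50. Cells were CHO-M1 given compounds up to 46 uM and a 30 min carbachol stimulation at 37C.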
HPGD inh: blocks human HPGD enzyme activity. P15428. purified HPGD, NADH fluorescence kinetic, PGE2 substrate. Potency, µM, inactives show at the highest dose activity change, negative = inhibition, usual class: inhibitors. 150,000 tested, 4.3% active. AID 894; active means well fitted inhibition curve with a large enough effect, not every such curve was filed as active; inconclusive means small, poorly fitted or top-dose-only effect, or another doubt; inactive means no such curve, though single readings can be large or run the other way; further: potency means the concentration at half of the fitted maximal effect; on the % scale 0 is the no-effect control and ±100 the full control effect
Target sequence (P15428 whole entry, looked up): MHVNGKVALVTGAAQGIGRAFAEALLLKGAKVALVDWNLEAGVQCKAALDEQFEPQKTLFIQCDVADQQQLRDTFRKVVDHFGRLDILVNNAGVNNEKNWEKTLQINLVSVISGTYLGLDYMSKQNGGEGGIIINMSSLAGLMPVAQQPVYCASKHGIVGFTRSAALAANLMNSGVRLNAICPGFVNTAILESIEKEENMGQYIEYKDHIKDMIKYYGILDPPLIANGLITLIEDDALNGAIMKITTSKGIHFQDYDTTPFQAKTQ
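20 nM HPGD preincubated 15 min at room temperature with compound in 50 mM Tris-HCl pH 8, 0.01% Tween 20. Started with 1 mM NAD+ and 30 uM prostaglandin E2; NADH fluorescence (360/450 nm) read 5 times over 30-s intervals, last minus first.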
HTT cytoprotect: cytoprotection in Huntington HTT-Q103 PC12 cell model; PC12 HTT-Q103 induced, cytoprotection, ATP luminescence, 40 h; Potency, µM (doses to about 56.4 µM), for the others: cytoprotection (ATP increase), most hits filed as activators; 230,000 tested, 0.14% active; further: potency means the concentration at half of the fitted maximal effect; % of control where 0% means no effect; nearly all actives have a fitted effect of over 45% in size
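Compounds were screened for protection of PC12 cells against cell death after tebufenozide induction (100 nM final) of mutant Huntingtin exon 1 (Q103) fused to GFP.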
* marks the source's active call; other numbers are inactive results; ? = inconclusive; / = no result shown; [ ] = another dose, or the depositor's remark. An excerpt weighted towards active compounds, which were near 9.4% of everything screened. Unless noted, the call rests on the fitted dose curve; in most records, active means well fitted curve in the direction sought with a large enough effect; inconclusive means small, poorly fitted or top-dose-only effect, or another doubt; inactive means no such curve, though single readings can be large; an effect the other way counts as inactive or inconclusive.

SMILES	ALDH1A1 block	HTT aggregate	IMPase Li cell	IMPase cell inh	HPGD inh	HTT cytoprotect
O=S(=O)(Nc1ccc2c3c(cccc13)CC2)c1ccc(F)cc1	12.6µM*	-27.5%	12.6%[38.3 µM]	3.4	-15.3%	-29.2%
S=c1[nH]nc(Cc2ccc(Br)cc2)n1/N=C/c1ccc(Cl)cc1	28.2µM*	10.1%	2.8%	/	/	-12.9%
CCN(CC)C(=O)CSCc1cnn(-c2ccccc2)c1-n1cccc1	28.2µM*	?	14.7%[38.3 µM]	7.8	-12.3%	-20.5%[10 µM]
CC1CCCCN1C(=O)COc1ccc(F)cc1 (centres undefined)	2.4%	-10.3%[9.22 µM]	3.6%	/	/	-2.4%[10 µM]
Nc1nonc1C(=O)NCCN=Cc1cc(Cc2ccccc2)cc(Br)c1O	-10.5%	?	1.0%[38.3 µM]	-0.9	15.8µM*	-43.4%
COc1ccc(-n2cnnc2SCC(=O)c2ccc(S(=O)(=O)N3CCOCC3)cc2)cc1	1.41µM*	3.5%[9.22 µM]	-32.5%[38.3 µM]	-3.4	-12.2%	-24.8%[10 µM]
C=C(C)CNC(=S)N/N=C1\CCCCc2ccccc21	?	?	/	14.2	/	43.1%[10 µM]
C[C@@H](C(=O)O)[C@H]1C[C@]1(C)[C@H](NC(=O)OCc1ccccc1)c1ccccc1	7.08µM*	9.4%	7.7%	/	-6.0%	13.7%
CCN(CC)c1cccc(O)c1	?	/	-5.1%	/	0.6%	-8.8%
CCOC(=O)CN1CC23C=CC(O2)C(C(=O)NCc2cccs2)C3C1=O (centres undefined)	12.2%	-18.7%[9.22 µM]	-9.3%[38.3 µM]	0.8	-3.3%	-2.5%
O=C(NN1C(=O)/C(=C/c2ccc(O)c([N+](=O)[O-])c2)SC1=S)c1ccccc1Cl	?	-28.3%	1.0%	/	/	13.0%
COc1ccc(CCNC(=O)COC(=O)C23CC4CC(CC(Br)(C4)C2)C3)cc1	-2.5%	-4.9%	-2.2%	/	-5.5%	/
CCOC(=O)Cn1c(=O)c(-c2cc(Br)ccc2N)nc2ccccc21	/	1.3%[9.22 µM]	/	/	/	15.5%[10 µM]
Nc1ccc(C23CC4CC(CC(O)(C4)C2)C3)cc1	?	4.9%	-19.5%[38.3 µM]	0.1	1.7%	-58.3%
N#CC(C#N)=Cc1ccc(OCC(=O)N2CCOCC2)cc1	8.91µM*	0.8%	3.6%	/	/	-50.1%
COC(=O)CN(C)C1CC(=O)N(c2ccc(Cl)cc2)C1=O (centres undefined)	3.16µM*	-5.9%	5.9%[38.3 µM]	-10.6	-22.2%	2.2%
O=C1/C(=C/c2cccnc2)SC(=S)N1Cc1ccco1	2.24µM*	/	3.6%	/	-14.2%	5.9%[10 µM]
CCc1ccc(NC(=O)CCNS(=O)(=O)c2cccc3nonc23)cc1	22.4µM*	7.4%	13.9%[38.3 µM]	11.7	-0.1%	5.6%
CC1=C(C(=O)OC2CCCCCC2)C(c2ccc(Cl)cc2Cl)CC(=O)N1 (centres undefined)	/	/	/	-4.4	/	/
O=[N+]([O-])c1ccc(/C=N/n2c(C3CCCCC3)n[nH]c2=S)cc1	-1.8%	0.6%	10.4%[38.3 µM]	5.0	4.47µM*	-10.9%
COC(=O)C1=C(C(=O)OC)[C@@H]2N(C)c3ccc(OC)cc3[C@@]23C[C@@H](C(=O)OC)N(C(C)=O)C3=N1	2.6%[13.5 µM]	/	13.7%	/	-5.2%	/
CC1=NN(C(N)=S)C(=O)C1N=Nc1c(C)cc(C)cc1C (centres undefined)	-13.7%	0.7%[9.22 µM]	1.9%[38.3 µM]	2.5	-21.0%	16.8%
CCc1oc2ccccc2c1C(=O)CCN1CCCCC1	0.112µM*	-7.4%	-0.9%[38.3 µM]	14.4	28.2µM*	-0.8%[10 µM]
c1ccc(CNc2nc(-c3ccc4c(c3)OCO4)nc3ccccc23)cc1	?	/	17.2%	/	/	-154.5%
O=C(O)c1c(Sc2ccccc2)c2cc(Cl)ccc2n1Cc1ccc(Cl)cc1	0.6%	/	2.1%	/	-0.9%	-38.4%
SMILES	ALDH1A1 block	HTT aggregate	IMPase Li cell	IMPase cell inh	HPGD inh	HTT cytoprotect
CC(C)(C)c1cc(C(=O)/C=C/c2ccc(C(=O)O)cc2)cc(C(C)(C)C)c1	5.6%	/	1.2%	/	-18.8%	2.51µM*
CC(=O)C1=C(C)Nc2ncnn2C1c1ccccc1Cl (centres undefined)	25.1µM*	5.7%	/	?	/	-4.6%
CN(CC(=O)Nc1sc2c(c1C#N)CCCCC2)Cc1nc2ccccc2c(=O)[nH]1	?	?	23.3%	/	/	-42.8%
Cc1ccc2nc(NC(=O)CN3CCOCC3)sc2c1	-3.7%	3.16µM*	4.9%[38.3 µM]	1.7	-7.6%	-23.3%
Cc1ccc(OCCCn2c(-c3ccc(Cl)cc3)nc3ccccc3c2=O)cc1C	/	/	/	-7.6	/	/
CCCCCSc1nnc2c(n1)OC(c1ccc(C)s1)N(C(C)=O)c1ccccc1-2 (centres undefined)	/	/	/	11.9	/	/
Cc1ccc(-c2nc(CSCC(=O)N3CCN(C(=O)c4ccco4)CC3)c(C)o2)cc1	22.4µM*	-18.0%	9.6%[38.3 µM]	5.4	-14.9%	-14.9%
N#Cc1c(-c2ccccc2Cl)cc(-c2ccccc2)nc1Br	-1.2%	-5.0%	7.9%	/	25.1µM*	/
O=C(O)c1ccccc1N/N=C/c1c(Sc2nnnn2-c2ccccc2)nc2ccccn2c1=O	2µM*	-22.9%[9.22 µM]	/	/	/	-3.2%[10 µM]
CC(=O)Nc1ccc(NC(=O)CSc2ccc(-c3ccco3)nn2)cc1	7.08µM*	20.7%[9.22 µM]	4.3%	/	/	-11.7%
Cc1cc(-c2nnc(SCC(=O)Nc3ccccc3C(F)(F)F)o2)c(C)n1-c1ccccc1	11.2µM*	?	22.4%[38.3 µM]	-4.5	-15.4%	-51.7%
COCCCNC(=O)CN(c1cccc(Cl)c1)S(C)(=O)=O	2µM*	-0.2%	8.6%[38.3 µM]	-5.7	-8.8%	7.4%
NNC(=O)c1ccc(-c2cccc([N+](=O)[O-])c2)o1	7.08µM*	-8.4%	-1.4%	/	/	-36.4%
Cc1ccc(S(=O)(=O)N2CCN(CC(=O)N/N=C\c3ccc(Cl)c([N+](=O)[O-])c3)CC2)cc1	8.91µM*	26.8%	-5.8%	?	-2.3%	-19.7%[10 µM]
CCC(=O)Nc1ccc(N2CCCCC2)cc1	-7.7%	?	42.4%[38.3 µM]	4.4	-12.5%	-10.0%

Source: PubChem BioAssay (National Center for Advancing Translational Sciences (NCATS))
